Inconclusive results are not listed. The source made the active and inactive calls. Unless noted, calls come from the whole dose curve; as a rule, active = well fitted curve in the direction sought with a large enough effect in the repeat runs; inconclusive = weak or mixed curves; inactive = no such curve, though single readings can be large; an effect the other way counts as inactive or inconclusive.
Columns and labels:
[1] = target: Luciferin 4-monooxygenase (Photinus pyralis) (UniProt P08659); test: qHTS assay to identify small molecule inhibitors of firefly luciferase (AID 1224835); note: nearly all actives have a fitted effect of over 25% in size
Outline: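 Biochemical qHTS: compounds run as interplate titrations against purified firefly enzyme, with D-luciferin and ATP each at its KM concentration. Light output recorded by CCD imaging.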

[2] = qHTS assay to identify small molecule agonists of the constitutive androstane receptor (CAR) signaling pathway - cell viability counter screen (AID 1224836); note: nearly all actives have a fitted effect of over 45% in size
Outline: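 HepG2-CYP2B6-hCAR, 2500 cells/well, 4 h pre-incubation; cpd 15 conc + PK11195 0.75 uM final; 23 h, 37 C/5% CO2; CellTiter-Fluor, fluorescence.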

[3] = qHTS assay to identify small molecule antagonists of the constitutive androstane receptor (CAR) signaling pathway - cell viability counter screen (AID 1224837); note: nearly all actives have a fitted effect of over 45% in size
Outline: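 Cells are seeded, rested 4 hr at 37 C/5% CO2, dosed with compound (15-point series) and 50 nM CITCO, incubated a further 23 hr, and then CellTiter-Fluor reagent is added before fluorescence is read. The line is HepG2 with stable hCAR and CYP2B6-2.2kb.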

[4] = target: Nuclear receptor subfamily 1 group I member 3 (Homo sapiens) (UniProt Q14994); test: qHTS assay to identify small molecule antagonists of the constitutive androstane receptor (CAR) signaling pathway (AID 1224838);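 note: HepG2 cells stably expressing hCAR with CYP2B6 luciferase reporter stimulated by CITCO; nearly all actives have a fitted effect of over 40% in size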
Outline: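 Luminescence from a CYP2B6-2.2kb promoter reporter in hCAR-expressing HepG2 cells reflects CAR signaling. Cells received compounds at 15 concentrations and 50 nM CITCO (final), then incubated 24 h at 37 C/5% CO2.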

[5] = target: Nuclear receptor subfamily 1 group I member 3 (Homo sapiens) (UniProt Q14994); test: qHTS assay to identify small molecule agonists of the constitutive androstane receptor (CAR) signaling pathway (AID 1224839);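 note: HepG2 cells stably carrying human CAR and a CYP2B6 luciferase reporter; nearly all actives have a fitted effect of over 15% in size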
Outline: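 HepG2-CYP2B6-hCAR cells, 2500/well, 4 h pre-incubation; compounds 15 conc.; PK11195 0.75 uM final; 24 h, 37 C/5% CO2; ONE-Glo luciferase read.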

[6] = qHTS assay to identify small molecule antagonists of the estrogen related receptor signaling pathway with the pleiotropic PPARgamma coactivator (PGC) from Tox21 10K library - cell viability counter screen (AID 1224840; active = well fitted cell-killing curve with a large enough effect in the repeat runs, not every such curve was filed as active; note: nearly all actives have a fitted effect of over 40% in size)
Outline: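 Cell viability is measured by CellTiter-Fluor fluorescence in PGC/ERR cells that receive compounds after a 6-hour attachment period and are then incubated 17.5 hours at 37 C.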

[7] = qHTS assay to identify small molecule agonists of the hypoxia (HIF-1) signaling pathway - cell viability counter screen (AID 1224844; calls by dose curve; note: nearly all actives have a fitted effect of over 50% in size)
Outline: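 Viability counter screen: HRE-bla ME-180 cells plated 5 hrs before compound addition, treated 17 hrs at 37C and 5% CO2, then CellTiter-Glo added after the FRET reporter read; luminescence after 30 min.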

[8] = qHTS assay to identify small molecule agonists of H2AX (AID 1224845; active = well fitted activation curve with a large enough effect in the signal ratio in the repeat runs, not every such curve was filed as active; the % refers to the signal ratio)
Outline: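 Wild-type CHO-K1 cells, plated overnight, exposed 3hr at 37C to 15 concentrations (0.76% DMSO final). Lysed, then HTRF anti-pH2AX (S139) cryptate and anti-H2AX-d2 antibodies, 24 hr room temperature; 665/620 nm emission read.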

[9] = qHTS assay to identify small molecule agonists of the hypoxia (HIF-1) signaling pathway (AID 1224846; active = well fitted activation curve with a large enough effect in the signal ratio in the repeat runs, not every such curve was filed as active; the % refers to the signal ratio)
Outline: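 Agonist mode reporter screen. ME-180 cells stably expressing bla under HRE control received test compounds in DMSO for 17 hrs (37C, 5% CO2), and beta-lactamase activity was then detected with the CCF4-AM FRET substrate.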

[10] = qHTS RealTime-Glo MT Cell Viability Assay in HepG2 cells - 24 hour (AID 1224867); note: nearly all actives have a fitted effect of over 50% in size
Outline: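 HepG2 cells were seeded at 600 cells/well together with NanoLuc luciferase and a cell-permeant prosubstrate, preincubated 5 h at 37 C/5% CO2, then pin-dosed with compounds in DMSO. Nonlytic luminescence from viable cells was read at each time point.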

[11] = qHTS RealTime-Glo MT Cell Viability Assay in HEK293 cells - 32 hour (AID 1224868); note: top concentration of the series differs between compounds; nearly all actives have a fitted effect of over 50% in size
Outline: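 HEK293 cells were seeded at 600 cells/well together with NanoLuc luciferase and cell-permeant prosubstrate, preincubated 5 h at 37 C/5% CO2, then given compound in DMSO by pintool. Luminescence from viable-cell prosubstrate reduction was read repeatedly over 40 h.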

[12] = A CellTox Green Cytotoxicity Assay to monitor cytotoxicity in HEK293 cells - 0 hour (AID 1224869); note: nearly all actives have a fitted effect of over 50% in size
Outline: (§1)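 Dead-cell fluorescence measured kinetically: asymmetric cyanine dye, HEK293, 600 cells/well, 5 h settle, 23 nL cpd/DMSO, 37 C, reads 0–40 h every 8 h.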

[13] = qHTS RealTime-Glo MT Cell Viability Assay in HepG2 cells - 40 hour (AID 1224870); note: nearly all actives have a fitted effect of over 50% in size
Outline: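 HepG2 cells (600/well) mixed with RealTime-Glo MT reagent, settled 5 h at 37 C/5% CO2 before compound addition. Nonlytic NanoLuc luminescence from viable-cell prosubstrate reduction read repeatedly during 40 h treatment at 37 C.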

[14] = A CellTox Green Cytotoxicity Assay to monitor cytotoxicity in HEK293 cells - 40 hour (AID 1224871); note: nearly all actives have a fitted effect of over 45% in size
Outline: as §1

[15] = qHTS assay to identify small molecule agonists of H2AX - cell viability counter screen (AID 1224847; calls by dose curve; note: top concentration of the series differs between compounds; nearly all actives have a fitted effect of over 30% in size)
Outline: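 Cells plated first: CHO-K1, 1000 per well in 10% FBS medium, incubated overnight at 37C. Then 15-point compound titration added (final DMSO 0.76%) for 3 hr. Finally CellTiter-Glo added and luminescence read.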

[16] = target: Thyrotropin receptor (Homo sapiens) (UniProt P16473); test: qHTS assay to identify small molecule agonists of the thyroid stimulating hormone receptor (TSHR) signaling pathway (AID 1224843; calls by dose curve; note: nearly all actives have a fitted effect of over 45% in size)
Outline: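 Agonist-mode screen: TSHR HEK293 cells received test chemicals for half an hour at room temperature, then HTRF cAMP detection reagents for one hour prior to fluorescence measurement. Each chemical ran as a 15-concentration series, triplicated.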

[17] = qHTS assay to identify small molecule antagonists of the estrogen related receptor signaling pathway with the pleiotropic PPARgamma coactivator (PGC) from Tox21 10K library (AID 1224841; call rule not given here)
Outline: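 Cells stably carrying the PGC/ERR reporter, seeded at 2,000 per well, received pin-transferred compounds 6 h post-plating. Exposure lasted 18 h at 37 C. Signal: One-Glo luminescence.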

[18] = qHTS assay to identify small molecule agonists of the estrogen related receptor signaling pathway with the pleiotropic PPARgamma coactivator (PGC) from Tox21 10K library (AID 1224842); note: nearly all actives have a fitted effect of over 15% in size
Outline: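 PGC/ERR reporter cell line, 2,000 cells per well, incubated 6 h at 37 C before 23 nL compound in DMSO was added. After 18 h at 37 C, One-Glo luminescence read following 30 min at room temperature.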

[19] = qHTS assay to identify small molecule antagonists of the estrogen related receptor (ERR) signaling pathway from Tox21 library (AID 1224848); note: nearly all actives have a fitted effect of over 50% in size
Outline: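 Quantitative high-throughput format: ERR reporter cells (2,000/well) pre-incubated 6 h, treated 18 h at 37 C with compounds in DMSO alongside positive and negative controls, then read by ONE-Glo luminescence.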

[20] = qHTS assay to identify small molecule agonists of the estrogen related receptor (ERR) signaling pathway from Tox21 library (AID 1224849; calls by dose curve; note: nearly all actives have a fitted effect of over 15% in size); settings: ERR reporter cell line, ONE-Glo luciferase, 18 h; at 92.4 µM (top of the series) unless noted
Outline: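 Quantitative HTS in agonist format: NTP ERR cell line, compounds transferred in DMSO after 6 h plating, 18 h incubation at 37 C, ONE-Glo luminescence endpoint.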
% is set by controls: 0 for no effect and ±100 for the full control effect.

Chain of Luciferin 4-monooxygenase (Photinus pyralis) (P08659 whole entry, looked up): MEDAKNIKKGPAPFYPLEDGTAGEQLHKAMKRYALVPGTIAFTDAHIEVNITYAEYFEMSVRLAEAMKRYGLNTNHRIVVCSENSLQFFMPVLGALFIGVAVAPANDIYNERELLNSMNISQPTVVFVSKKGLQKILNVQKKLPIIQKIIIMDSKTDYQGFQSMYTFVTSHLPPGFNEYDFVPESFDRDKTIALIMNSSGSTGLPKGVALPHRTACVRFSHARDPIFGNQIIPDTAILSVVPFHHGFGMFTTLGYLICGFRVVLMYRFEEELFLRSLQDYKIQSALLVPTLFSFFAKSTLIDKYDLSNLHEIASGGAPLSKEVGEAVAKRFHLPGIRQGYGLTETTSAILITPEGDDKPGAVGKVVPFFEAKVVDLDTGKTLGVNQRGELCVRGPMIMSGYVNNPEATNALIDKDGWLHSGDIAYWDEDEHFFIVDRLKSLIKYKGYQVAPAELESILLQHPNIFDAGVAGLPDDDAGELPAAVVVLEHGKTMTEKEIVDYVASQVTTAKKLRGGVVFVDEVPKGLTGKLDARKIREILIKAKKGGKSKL
Chain of Nuclear receptor subfamily 1 group I member 3 (Homo sapiens) (Q14994 whole entry, looked up): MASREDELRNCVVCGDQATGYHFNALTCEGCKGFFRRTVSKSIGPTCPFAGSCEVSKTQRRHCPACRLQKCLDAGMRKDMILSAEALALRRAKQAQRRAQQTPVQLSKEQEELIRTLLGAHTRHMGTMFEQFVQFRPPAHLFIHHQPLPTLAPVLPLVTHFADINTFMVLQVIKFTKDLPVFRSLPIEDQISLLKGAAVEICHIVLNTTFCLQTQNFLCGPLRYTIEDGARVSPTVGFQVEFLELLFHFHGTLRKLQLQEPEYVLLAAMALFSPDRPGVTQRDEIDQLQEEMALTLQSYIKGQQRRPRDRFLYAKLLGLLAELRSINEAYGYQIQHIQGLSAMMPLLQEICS
Chain of Thyrotropin receptor (Homo sapiens) (P16473 whole entry, looked up): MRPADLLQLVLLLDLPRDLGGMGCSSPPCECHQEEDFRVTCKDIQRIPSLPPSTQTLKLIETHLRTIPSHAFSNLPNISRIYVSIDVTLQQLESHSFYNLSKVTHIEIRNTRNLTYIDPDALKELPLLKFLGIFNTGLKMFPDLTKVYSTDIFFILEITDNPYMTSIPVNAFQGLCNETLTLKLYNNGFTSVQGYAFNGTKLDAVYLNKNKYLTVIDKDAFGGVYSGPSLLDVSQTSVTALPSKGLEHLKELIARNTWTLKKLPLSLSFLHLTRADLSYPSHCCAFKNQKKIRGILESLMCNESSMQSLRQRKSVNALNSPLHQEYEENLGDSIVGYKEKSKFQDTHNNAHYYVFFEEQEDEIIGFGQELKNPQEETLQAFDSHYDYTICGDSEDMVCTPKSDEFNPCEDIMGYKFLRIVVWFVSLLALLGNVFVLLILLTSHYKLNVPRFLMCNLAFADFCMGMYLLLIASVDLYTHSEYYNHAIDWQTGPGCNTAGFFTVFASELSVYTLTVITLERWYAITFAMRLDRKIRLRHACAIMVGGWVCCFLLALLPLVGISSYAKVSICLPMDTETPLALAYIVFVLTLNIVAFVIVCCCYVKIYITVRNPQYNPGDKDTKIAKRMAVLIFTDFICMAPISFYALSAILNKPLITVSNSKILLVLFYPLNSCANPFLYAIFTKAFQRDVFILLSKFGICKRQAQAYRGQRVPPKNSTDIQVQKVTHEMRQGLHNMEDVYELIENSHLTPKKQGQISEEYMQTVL

CCN(CC)C(=O)N(CC)CC
inactive: Potency [1] | Potency [2] | Potency [3] | Potency [4] | Potency [5] | Potency [6] | Potency [7] | Potency [8] | outcome [9] | Potency [10] | Potency [11] | Potency [12] | Potency [13] | Potency [14]

CC(C)(C)C1CCCCC1=O (stereo not drawn)
inactive: Potency [1] | Potency [2] | Potency [3] | Potency [4] | Potency [5] | Potency [6] | Potency [7] | Potency [8] | outcome [9] | Potency [15] | Potency [10] | Potency [11] | Potency [12] | Potency [13] | Potency [14]

OCc1ccccc1O
inactive: Potency [1] | Potency [2] | Potency [3] | Potency [4] | Potency [5] | Potency [6] | Potency [16] | Potency [7] | Potency [8] | outcome [9] | Potency [15] | Potency [10] | Potency [11] | Potency [12] | Potency [13] | Potency [14]

Cc1c(-c2ccccc2)oc2c(C(=O)OCCN3CCCCC3)cccc2c1=O
inactive: Potency [1] | Potency [2] | Potency [3] | Potency [4] | Potency [5] | Potency [6] | Potency [16] | Potency [7] | Potency [8] | Potency [15] | Potency [10] | Potency [12] | Potency [13] | Potency [14]

c1ccc(CN(CC2=NCCN2)c2ccccc2)cc1
inactive: Potency [1] | Potency [2] | Potency [3] | Potency [4] | Potency [5] | Potency [6] | Potency [17] | Potency [18] | Potency [16] | Potency [7] | Potency [15] | Potency [19] | activity change, positive = activation [20] -0.231% [at 42.5 µM] | Potency [10] | Potency [11] | Potency [12] | Potency [14]

CO[C@@]1(NC(=O)CSCC#N)C(=O)N2C(C(=O)O)=C(CSc3nnnn3C)CS[C@@H]21
inactive: Potency [1] | Potency [2] | Potency [3] | Potency [4] | Potency [5] | Potency [6] | Potency [7] | Potency [8] | Potency [15] | Potency [10] | Potency [11] | Potency [12] | Potency [13] | Potency [14]

CCCCC1CCC(=O)O1 (stereo not drawn)
inactive: Potency [1] | Potency [2] | Potency [3] | Potency [4] | Potency [5] | Potency [6] | Potency [17] | Potency [18] | Potency [16] | Potency [7] | outcome [9] | Potency [15] | Potency [19] | activity change, positive = activation [20] -0.824% | Potency [10] | Potency [12] | Potency [13] | Potency [14]

CC(C)Nc1nc(N)nc(Cl)n1
inactive: Potency [1] | Potency [2] | Potency [3] | Potency [4] | Potency [5] | Potency [6] | Potency [16] | Potency [7] | Potency [8] | outcome [9] | Potency [15] | Potency [10] | Potency [11] | Potency [12] | Potency [13] | Potency [14]

CN1CCN(c2c(F)cc3c(=O)c(C(=O)O)cn4c3c2SCC4)CC1
inactive: Potency [1] | Potency [2] | Potency [3] | Potency [4] | Potency [6] | Potency [16] | outcome [9] | Potency [15] | Potency [10] | Potency [11] | Potency [12] | Potency [14]

CCCCNc1ccc(C(=O)OCCN(CC)CC)cc1
inactive: Potency [1] | Potency [2] | Potency [3] | Potency [4] | Potency [6] | Potency [17] | Potency [18] | Potency [16] | Potency [7] | outcome [9] | Potency [15] | Potency [19] | activity change, positive = activation [20] -11.3% [at 42.5 µM] | Potency [10] | Potency [12] | Potency [14]

CC1CN(c2ccccc2)NC1=O (stereo not drawn)
inactive: Potency [1] | Potency [2] | Potency [3] | Potency [4] | Potency [6] | Potency [16] | Potency [7] | outcome [9] | Potency [15] | Potency [10] | Potency [11] | Potency [12] | Potency [13] | Potency [14]

CC(CNC1CCCCC1)OC(=O)c1ccccc1 (stereo not drawn)
inactive: Potency [1] | Potency [2] | Potency [3] | Potency [4] | Potency [6] | Potency [17] | Potency [18] | Potency [16] | Potency [7] | Potency [15] | Potency [19] | Potency [10] | Potency [11] | Potency [12] | Potency [13] | Potency [14]

Cc1cc(S(=O)(=O)O)c(N)cc1Cl
inactive: Potency [1] | Potency [2] | Potency [3] | Potency [4] | Potency [5] | Potency [6] | Potency [7] | outcome [9] | Potency [15] | Potency [10] | Potency [11] | Potency [13] | Potency [14]

CC(=O)N[C@@H](CC(C)C)C(=O)O
inactive: Potency [1] | Potency [2] | Potency [3] | Potency [4] | Potency [6] | Potency [17] | Potency [18] | Potency [8] | outcome [9] | Potency [19] | activity change, positive = activation [20] -0.851% [at 42.5 µM] | Potency [10] | Potency [11] | Potency [14]

O=S(=O)(O)C(F)(F)F
inactive: Potency [1] | Potency [2] | Potency [3] | Potency [5] | Potency [6] | Potency [17] | Potency [18] | Potency [16] | Potency [7] | Potency [8] | outcome [9] | Potency [15] | Potency [19] | activity change, positive = activation [20] 4.04% | Potency [10] | Potency [11] | Potency [12] | Potency [13] | Potency [14]
